Assay outcomes (PubChem)
PNC inhibitor = inhibitors of perinucleolar compartment assembly. AID 2417. activity change (PNC), negative = inhibition, % at 10 µM. 140,000 tested, 3.1% active. PC3M PTB-GFP, PNC prevalence imaging, 16 h; active compounds read low;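 active = readout at or below -70, meaning at least 70% loss of cells showing the perinucleolar compartment, a nuclear body marking cancer cells; inconclusive = readout between -30 and a set limit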;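 also: plate controls were DMSO wells for no effect and camptothecin positive control wells for full effect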
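Read-out is percentage of cells bearing a perinucleolar compartment, from automated 20x imaging of fixed, Hoechst-stained PC3M PTB-GFP cells. Cells were seeded 4 h, then exposed 16 h to compound (23 nl of library stock) in duplicate plates.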
NPSR antag = blocks cAMP signaling of the human neuropeptide S receptor; CHO-NPSR cells, cAMP TR-FRET, antagonist mode; Potency, µM (top dose mostly 38.3 µM), for the others: at the top dose activity change, negative = inhibition, usual class: inhibitors; 220,000 tested, 1% active; AID 1461; also: potency is read from the fitted curve at half-maximal effect; nearly all actives have a fitted effect of over 50% in size
Target sequence (Q6W5P4 whole entry, looked up): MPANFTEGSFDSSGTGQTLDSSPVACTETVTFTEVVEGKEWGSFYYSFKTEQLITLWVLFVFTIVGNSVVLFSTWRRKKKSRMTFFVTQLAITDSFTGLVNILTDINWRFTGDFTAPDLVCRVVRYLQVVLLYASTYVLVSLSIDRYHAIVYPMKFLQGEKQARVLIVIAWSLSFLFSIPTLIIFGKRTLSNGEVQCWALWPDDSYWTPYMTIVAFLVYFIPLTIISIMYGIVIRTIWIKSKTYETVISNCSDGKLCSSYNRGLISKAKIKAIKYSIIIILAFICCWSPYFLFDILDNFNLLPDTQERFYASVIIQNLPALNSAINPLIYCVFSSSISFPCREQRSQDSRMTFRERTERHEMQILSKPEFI
Tau fluor counter = counter-screen for tau fibril formation inhibitors; tau K18 P301L Alexa594 fluorescence, heparin fibrillization; Potency, µM (top dose mostly 57.7 µM), inactives show top-dose activity change, negative = decrease; 280,000 tested, 0.93% active; AID 1463; also: potency is read from the fitted curve at half-maximal effect; nearly all actives have a fitted effect of over 55% in size
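Human K18 P301L tau (15 uM unlabeled plus 0.24 uM Alexa 594-labeled, final) in 100 mM sodium acetate pH 7 was mixed with compound and 20 uM heparin and incubated 6 hr at 37 C.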
Tau fibril ThT = inhibitors of human tau fibril formation, thioflavin T binding | Potency, µM (highest dose often 57.4 µM), without a hit: at the highest dose activity, negative = inhibition, hits mostly inhibitors | recombinant tau K18 P301L (four-repeat tau fragment), heparin-induced fibrillization, ThT fluorescence | P10636 | AID 1460 | 270,000 tested, 2.1% active; also: potency is read from the fitted curve at half-maximal effect; nearly all actives have a fitted effect of over 55% in size
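K18 P301L tau (15 uM + 0.24 uM Alexa 594-tagged), heparin 20 uM, NaOAc pH 7, 6 h 37 C; ThT 30 uM, 1 h RT, ex 450/em 510 nm.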
Tau fibril FP = blocks human tau fibril formation measured by polarization | P10636 | K18 P301L tau heparin fibrillization, Alexa594 FP, 6 h | Potency, µM (series often up to 57.7 µM), for the others: at the top dose activity, negative = inhibition, hits mostly inhibitors | 280,000 tested, 0.39% active | AID 1468; also: potency is read from the fitted curve at half-maximal effect; nearly all actives have a fitted effect of over 55% in size
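K18 P301L tau (15 uM unlabeled/0.24 uM Alexa 594-labeled, final) + compound + heparin 20 uM final; 100 mM NaOAc pH 7; 6 hr 37 C; ThT 30 uM final added, 1 hr RT; FP ex 555/em 632 nm.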
KDM4E inh = JMJD2E (human) inhibition; AID 2147; Potency, µM (series often up to 57.1 µM), without a hit: at the highest dose activity change, negative = inhibition, actives largely listed as inhibitors; JMJD2E catalytic domain, FDH-coupled NADH fluorescence (FDH is formaldehyde dehydrogenase); B2RXH2; 230,000 tested, 1.6% active; active = well fitted inhibition curve with a large enough effect, not every such curve was filed as active; inconclusive = small, poorly fitted or top-dose-only effect, or another doubt; inactive = no such curve, though single readings can be large or run the other way;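 also: potency is read from the fitted curve at half-maximal effect; 0% = wells with enzyme and -100% = buffer wells without enzyme; nearly all actives have a fitted effect of over 50% in size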
Target sequence (B2RXH2 1-337 limits assumed): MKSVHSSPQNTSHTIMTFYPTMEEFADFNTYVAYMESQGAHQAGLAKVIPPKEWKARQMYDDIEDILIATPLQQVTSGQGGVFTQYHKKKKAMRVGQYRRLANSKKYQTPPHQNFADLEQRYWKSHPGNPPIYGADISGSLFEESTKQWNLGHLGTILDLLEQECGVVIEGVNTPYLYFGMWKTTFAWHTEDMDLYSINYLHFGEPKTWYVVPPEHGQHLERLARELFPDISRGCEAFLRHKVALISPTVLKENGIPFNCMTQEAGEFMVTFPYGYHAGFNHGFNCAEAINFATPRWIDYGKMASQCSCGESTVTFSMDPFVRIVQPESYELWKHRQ
An asterisk follows results filed as active; ? = inconclusive; · = no result given; [ ] = remark or other dose. Only some compounds are listed: those with a hit (about 5.1% of all), similar ones and a draw of the others. Unless noted, calls follow the shape of the dose curve; as a rule, active = well fitted curve in the direction sought with a large enough effect; inconclusive = small, poorly fitted or top-dose-only effect, or another doubt; inactive = no such curve, though single readings can be large; an effect the other way counts as inactive or inconclusive. Unless noted, % is scaled to controls: 0 for no effect and ±100 for the full control effect.

SMILES | PNC inhibitor | NPSR antag | Tau fluor counter | Tau fibril ThT | Tau fibril FP | KDM4E inh
Cc1ccc2cccc(NC(=O)COc3ccccc3[N+](=O)[O-])c2n1 | · | · | -6.6% | -6.2% | -0.8% | ·
O=C(Nc1cccc(OCc2cc(=O)n3ccccc3n2)c1)c1ccccc1Br | · | · | -12.0% | -4.2% | -8.5% | ·
Cc1ccsc1C1NC(=O)c2c(sc3c2CCN(C)C3)N1 (centres undefined) | -27.0 | -13.1%[46.1 µM] | -23.2% | ? | ? | ?
O=[N+]([O-])c1cc(-c2ncccn2)c([N+](=O)[O-])s1 | 42.1 | ? | ? | 11.2µM* | 14.2% | -0.1%
O=c1cc(CSc2nnc(COc3ccccc3)n2-c2ccccc2)c2ccccc2[nH]1 | 38.4 | -6.2% | 2.8% | 1.3% | -2.0% | 8.4%
Cc1ccc(C(=O)Nc2nnc(S(=O)(=O)N3CCN(c4ccc(F)cc4)CC3)s2)cc1 | · | · | -17.1% | 2.51µM* | 6.4% | ·
CSc1cccc(NC(=O)c2cccc(N3CCCS3(=O)=O)c2)c1 | · | · | -19.4% | -9.9% | -1.8% | ·
CC1C/C(=C\c2cccnc2)C(=O)/C(=C/c2cccnc2)C1 (centres undefined) | -116.4* | -31.2% | -15.7% | 7.08µM* | ? | 2.9%
COc1ccc(-c2cnc(C)o2)cc1S(=O)(=O)Nc1ccc(C)c(N(C)C)c1 | · | · | -12.7% | 4.6% | 4.6% | ·
CCOc1ccc2c(c1)-c1c(ssc1=S)C(C)(C)N2 | ? | ? | 12.6µM*[quencher] | 12.6µM* | -2.0% | -3.3%
Cc1cc2ccccn2c1C(=O)c1ccc(Cl)cc1 | -104.8* | -12.6%[46.1 µM] | -24.2% | ? | -1.4% | -3.9%
COc1ccc(C2C(=O)N(C3CCCCC3)CC(=O)N2CCc2ccc(OC)c(OC)c2)cc1 (centres undefined) | · | · | 2.5% | 3.3% | 2.0% | ·
CN1CCc2cccc3c2C1Cc1ccc(O)c(O)c1-3 (centres undefined) | · | -12.1%[46.1 µM] | 28.2µM*[quencher] | 17.8µM* | 31.6µM* | ?
Cc1ccccc1-c1cc2nc(-c3ccc([N+](=O)[O-])cc3)cc(=O)n2[nH]1 | · | -0.8% | -24.5% | ? | 7.0% | -1.6%
O=C(N/N=C/c1ccccn1)c1cc(-c2ccc3ccccc3c2)n[nH]1 | -23.2 | -59.0% | -26.4% | ? | -14.2% | ?
COc1cc(/C=N/NC(=O)c2ccc(CN(C)S(=O)(=O)c3ccc(C)cc3)cc2)ccc1O | · | -18.8% | 15.8µM*[quencher] | ? | 5.5% | 1.3%
CCOc1ccc(-n2c(SCC(=O)N3CCOCC3)nc3c([nH]c4ccccc43)c2=O)cc1 | · | · | 13.0% | 7.3% | 10.3% | ·
CN(C)c1ccc(CNC(=O)CCCN2C(=O)c3cccnc3Oc3ccc(Cl)cc32)cc1 | · | · | -14.5% | -11.3% | 13.0% | ·
Oc1ccc(N=Cc2cc(Br)c(N3CCOCC3)o2)cc1 | 27.5 | -7.0% | ? | 3.16µM* | ? | 0.4%
Cn1c(NC(=O)/C=C/c2ccco2)cc(=O)n(C)c1=O | -121.5* | -18.1% | -6.7% | ? | -14.0% | ?
CCCCCCCCC(=O)Nc1cc(C)ccc1OC | -100.0* | -10.9%[46.1 µM] | -8.6% | -8.2% | 0.3% | -0.2%
CCN(CC)S(=O)(=O)c1ccc2c(c1)N(CC(=O)N1CCN(c3cccc(C(F)(F)F)c3)CC1)C(=O)CO2 | · | · | -5.0% | 0.9% | -7.2% | ·
COc1cc2oc(-c3ccccc3)cc(=O)c2cc1O | · | · | -19.2% | -19.2% | -7.9% | ?
O=C(NC(=S)Nc1ccc(N2CCOCC2)c(Cl)c1)c1cccs1 | · | -9.9% | -29.8% | -17.6% | -2.5% | -10.0%
CN1CCN(Cc2c(O)ccc3cc(Br)ccc23)CC1 | · | -8.4% | -20.6% | ? | ? | ?
SMILES | PNC inhibitor | NPSR antag | Tau fluor counter | Tau fibril ThT | Tau fibril FP | KDM4E inh
O=C(Nc1cccc(C(F)(F)F)c1)Oc1ccc(Cl)c2cccnc12 | · | ? | ? | -14.7% | 20µM* | ?
O=C1NN(c2ccc(F)c(Cl)c2)C(=O)/C1=C\c1cccc(OC(=O)c2cccs2)c1 | 4.0 | -11.5%[46.1 µM] | ? | 20µM* | -10.5% | 6.6%
CN1CCc2c(sc3c2C(=O)NC(c2ccc(-c4cccc(Cl)c4)o2)N3)C1 (centres undefined) | · | 6.5% | -14.5% | 2.24µM* | ? | ?
Cc1ccc2c(CSc3nc4nc(C)cc(C)n4n3)cc(=O)oc2c1 | ? | 10µM* | -2.0% | -10.6% | 6.0% | -2.5%
COc1cc(NCc2ccc3nc(N)nc(N)c3c2C)cc(OC)c1OC | · | · | ? | 20µM* | ? | ·
Cc1ccc(C)n1-c1c(C(=O)NCCC(C)C)sc2ncccc12 | · | · | -12.9% | -12.9% | -1.4% | ·
COc1ccccc1/C=C/c1nc(C#N)c(NCCc2ccccc2)o1 | · | · | 3.55µM*[quencher] | ? | ? | ·
S=C(Nc1ccc2cn[nH]c2c1)Nc1ccc(Cl)cc1Cl | · | -12.2% | ? | 15.8µM* | -12.5% | ?
COc1ccc(N=Nc2c(C)[nH][nH]c2=O)cc1 | · | -19.2% | -11.6% | 8.91µM* | 1.6% | -2.2%
CN(CCCC[C@H](CNCc1ccc(-c2ccccc2)cc1)N1C[C@H](c2ccccc2)N(CCc2ccc(Cl)c(Cl)c2)C(=O)C1=O)Cc1ccc(-c2ccccc2)cc1 | · | 10µM* | 19.6% | ? | -1.4% | ?
CC(C)c1ccc2c(c1)C1(NN=C(c3ccccc3)S1)C(=O)N2 (centres undefined) | -29.3 | -18.6%[46.1 µM] | ? | 25.1µM* | 13.7% | -29.5%
COC(=O)c1sccc1S(=O)(=O)N1CCN(c2ccc(C(C)=O)cc2)CC1 | · | · | -13.5% | ? | -4.0% | ·
CC1=CN2C(=NC(=O)CC2(C)C(=O)N(CC(=O)NC2CCCC2)c2ccccc2C)C=C1 (centres undefined) | -100.0* | 3.5%[46.1 µM] | -1.6% | 0.0% | -4.6% | ?
Nc1ccc(C(=O)O)cc1[N+](=O)[O-] | · | -2.0% | 9.0% | -4.6% | 7.1% | 8.3%
CC(=O)Nc1ccc2nc(NC(=O)c3ccc([N+](=O)[O-])s3)sc2c1 | · | 25.3% | ? | 1.12µM* | -6.0% | 7.7%
CC(=O)Nc1ccc(NC(=O)C(C)OC(=O)CN(C)S(=O)(=O)c2ccc(Cl)cc2)cc1 (centres undefined) | -113.4* | -12.2%[46.1 µM] | -12.8% | -13.1% | -1.8% | 1.4%
CCc1ccc(OCC(=O)NC2CC(C)(C)NC(C)(C)C2)cc1 | · | 24.6% | -9.8% | 12.6µM* | -5.3% | 2.5%
COc1ccc(NC(=O)CN2C(=O)C(C)(C)c3ccccc32)cc1Cl | · | · | -19.0% | -8.4% | -10.9% | ·
CCc1nn(CC(=O)NCCc2ccc(OC)cc2OC)c(=O)c2cc3c(OC)cccc3n12 | · | · | -17.8% | ? | -3.8% | ·
COc1ccc(N=Nc2nc3ccc(Br)cc3n2C)cc1 | -20.3 | -7.8%[46.1 µM] | -21.8% | 1.58µM* | 3.5% | 6.9%
